Source: PubChem
eIF4E 4G PPI: inhibitors of eIF4E and eIF4G interaction in translation initiation | TR-FRET eIF4E-eIF4GI(517-606) binding, 2 h | hit rate 0.37% among 220,000 | inhibition, % at 21.7 µM | P63073+Q04637;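 also: 0% = full FRET control wells and 100% = background wells lacking eIF4GI fragment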
Mcl1 Noxa PPI: Mcl-1/Noxa interaction inhibition. AID 1022. hit rate 1.5% among 220,000. inhibition, % at 21.7 µM. TR-FRET Mcl-1/Noxa peptide binding, 2 h;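 active = compounds that cut the protein-peptide binding signal by more than 50% relative to plate controls in a single-dose test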;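 also: His-tagged Mcl-1 with rhodamine Noxa BH3 peptide and terbium anti-His antibody; 0% = Mcl-1 plus Noxa peptide wells and 100% = peptide-only wells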
Mcl1-Bid inh: Mcl-1/Bid interaction inhibition; TR-FRET Mcl-1/Bid-Dy647 peptide binding, 1536-well; inhibition, % at 21.7 µM; hit rate 0.97% among 220,000; AID 1021;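 active = compounds that cut the binding signal by more than half at the single screening dose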;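 also: His-tagged Mcl-1 with europium anti-His antibody binding Bid BH3 peptide; 0% = Mcl-1 plus peptide wells and 100% = peptide-only wells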
p47phox inh: blocks human p47phox regulatory protein of NADPH oxidases | inhibition, % at 24.7 µM | P14598 | p47phox/p22phox peptide binding, fluorescence polarization, 2 h | hit rate 0.53% among 220,000 | AID 1274;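 also: 0% = p47phox with labelled peptide and 100% = labelled peptide alone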
Target sequence (P14598 whole entry, looked up): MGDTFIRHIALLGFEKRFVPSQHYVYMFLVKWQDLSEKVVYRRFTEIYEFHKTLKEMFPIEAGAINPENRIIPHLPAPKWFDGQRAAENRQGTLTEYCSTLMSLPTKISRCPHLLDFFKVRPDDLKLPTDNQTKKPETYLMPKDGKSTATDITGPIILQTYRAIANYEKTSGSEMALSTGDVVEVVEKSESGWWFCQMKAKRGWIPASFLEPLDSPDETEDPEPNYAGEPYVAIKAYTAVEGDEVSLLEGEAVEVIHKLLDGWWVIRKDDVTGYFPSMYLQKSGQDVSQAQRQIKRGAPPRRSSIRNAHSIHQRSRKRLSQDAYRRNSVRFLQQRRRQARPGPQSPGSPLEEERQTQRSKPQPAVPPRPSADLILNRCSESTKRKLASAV
Bim-Mcl-1: human Bim-Mcl-1 interaction inhibition | Q07820 | Bead-based flow cytometry, Bim peptide-Mcl-1 binding | inhibition, % at 10 µM | hit rate 0.1% among 190,000 | AID 1009; in the data active = inhibition above about 40%;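 also: 0% = no compound tracer wells and 100% = peptide blocker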
14-3-3 Bad inh: disrupts binding of bovine 14-3-3 zeta to phospho-Bad peptide; TR-FRET 14-3-3zeta/Dy647-pBad peptide displacement, 1 h; inhibition, % at 21.7 µM; hit rate 0.71% among 220,000; AID 781;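 active = inhibition above about 70%, limit read from the data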;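 also: 0% = full 14-3-3 plus peptide FRET controls and 100% = background without 14-3-3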
Starred values were filed as active, the others as inactive; . = no result given; [ ] = another dose, or the depositor's remark. A selection: hits, their analogues and other compounds. The true share with any hit is near 3.3%.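 The calls were made as follows, unless noted: active = inhibition above about 30% (limit read from the data); inactive = the rest.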

SMILES | eIF4E 4G PPI | Mcl1 Noxa PPI | Mcl1-Bid inh | p47phox inh | Bim-Mcl-1 | 14-3-3 Bad inh
CC(=C/c1ccccc1)/C=C1/SC(N2CCOCC2)=NC1=O | -2 | 40 | 64* | -10 | 0 | 7
c1ccc2c(N3CCOCC3)nc(-c3ccncc3)nc2c1 | 0 | 7 | 12 | -17 | -10 | 5
Cc1ccc2nc(/C(C#N)=C\c3ccc([N+](=O)[O-])o3)[nH]c2c1 | -6 | 66* | 52* | -24 | 0 | 5
COc1cc(/C=C2\SC(=S)N(C(Cc3ccccc3)C(=O)O)C2=O)ccc1O (centres undefined) | 1 | 19 | 56* | -206 | . | 10
CCn1nnnc1SCC(=O)NC1Cc2ccccc2C1 | 1 | 9 | -25 | -1 | . | -1
C/C(=C\c1ccccc1)CN1CCN(c2ccccc2)CC1 | 1 | 5 | 3 | -5 | -3 | 12
O=C(Nn1c(-c2ccncc2)nc2ccccc2c1=O)c1ccc([N+](=O)[O-])cc1Cl | -1 | 16 | -11 | -8 | 2 | 3
O=C(Cc1cccs1)Nc1nnc(-c2ccncc2)s1 | 15 | 12 | -1 | -16 | 0 | 2
Cc1ccc(/C=C/C(=O)O)cc1S(=O)(=O)N(C)CCO | -1 | -10 | 1 | -14 | -2 | 5
Cc1ccc2cccc(S(=O)(=O)N3CCCc4ccccc43)c2n1 | 2 | 12 | -19 | -7 | -3 | -4
COc1ccc(OC)c(S(=O)(=O)Nc2ccc(O)c3ccccc23)c1 | 8 | 51* | -20 | -12 | 0 | 6
CN(C)/C=C1\N=C(c2cccs2)OC1=O | -14 | 11 | -4 | -28 | -1 | -5
Cn1c(N)c(C(=O)COC(=O)CC(NC(=O)c2ccccc2Cl)c2ccccc2)c(=O)n(C)c1=O (centres undefined) | 4 | 11 | -5 | -20 | -1 | -8
O=C(O)[C@H](Cc1ccccc1)N1Cc2ccccc2C1=O | -4 | 19 | 72* | 0 | 0 | 63
O=C(O)c1cnn2c(C(F)(F)F)cc(-c3ccco3)nc12 | 6 | 39 | 79* | 1 | 1 | 55
O=C(O)/C(=C/c1ccco1)NC(=O)c1ccccc1 | 10 | 24 | -29 | -3 | -1 | 0
O=C(COC(=O)c1ccc(NS(=O)(=O)c2cccs2)cc1)NCc1ccco1 | 20 | 107* | -22 | -13 | . | 36
CCC(=O)NC(=S)Nc1ccc(NC(=O)c2ccc([N+](=O)[O-])cc2)cc1 | 56*[fluorescence artefact?] | 21 | -6 | -4 | 0 | -1
Oc1ccccc1-n1nc2ccc3nonc3c2n1 | -1 | -5 | -8 | 0 | . | 1
CC(=O)OC[C@H]1O[C@@H](n2ncc(=O)[nH]c2=O)[C@H](OC(C)=O)[C@@H]1OC(C)=O | 0 | 10 | 0 | -2 | 0 | 71*
CCOC(=O)/C(C#N)=N\Nc1cc(Cl)ccc1OC | -2 | 19 | -24 | -4 | . | -2
CCCOc1ccc(-c2c(C(=O)N/N=C/c3ccc(OCC)cc3)nnn2-c2nonc2N)cc1 | -5 | -1 | -22 | -18 | -5 | -6
COc1ccccc1N1CCN(S(=O)(=O)Cc2ccccc2Cl)CC1 | 31* | 14 | -2 | -3 | 6 | 30
Cc1ccc2cc(C)c3nnc(SCc4ccc(C(=O)O)cc4)n3c2c1C | 97* | -12 | -60 | -1 | . | -5
CCOC(=O)CSc1nnc(-c2cccc(Cl)c2)n1CC | 0 | -9 | -27 | -7 | 45* | -2
CC(C)CNC(=O)c1c(N)n(/N=C/c2ccccn2)c2nc3ccccc3nc12 | 6 | 23 | 56* | 9 | -7 | 24
CCOc1ccc2nc(Cl)sc2c1 | -3 | 14 | -6 | 7 | 0 | -5
CCCCN(Cc1cc2ccccc2[nH]c1=O)S(C)(=O)=O | 9 | 14 | 98* | -4 | -1 | -2
